How the values were obtained:
[1] = target: IKZF1 (dCK*-IKZF1 fusion in HEK293FT) (UniProt Q13422); test: inhibition of IKZF1 HTRF signal (DMSO = 0%, pomalidomide 10 uM = 100%); higher = lower IKZF1 protein level; conditions: compound concentration: 5 uM, overnight (~20 h)
Procedure, shortened: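 Percent inhibition of IKZF1 signal was calculated per plate with vehicle and a reference degrader as anchors. The anchors were 0% for vehicle and 100% for the degrader, applied to background-subtracted 665/620 nm time-resolved FRET ratios from a commercial HTRF total-IKZF1 kit. Signal came from HEK293FT cells stably expressing an IKZF1 fusion, treated overnight at 37 °C with 5 μM compound in single wells of 384-well plates.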

HEK293FT dCK*-only = test: relative growth in counter assay (no AraC = 100%, AraC + DMSO = 0%); higher = more growth rescue independent of IKZF1; conditions: compound concentration: 5 uM; AraC concentration: 0.3 uM; overnight pretreatment + 4 days AraC
Procedure, shortened: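 Nuclei were counted by imaging after Hoechst 33342 staining on day 5, in HEK293FT cells (300/well, 384-well) expressing only an engineered kinase construct. Compound at 5 μM went in 2 h after seeding, followed after overnight at 37 °C by a nucleoside suicide substrate at 0.3 μM plus medium for 4 days. Per plate, wells lacking suicide substrate defined 100% and those with substrate plus vehicle defined 0%.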

HEK293FT dCK*-IKZF1 = test: relative growth recovery (pomalidomide 10 uM = 100%, DMSO = 0%); higher = more growth rescue (IKZF1 fusion degradation); conditions: compound concentration: 5 uM; AraC concentration: 0.3 uM; overnight pretreatment + 4 days AraC
Procedure, shortened: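 Means of duplicates from different days are given for growth recovery, normalised per plate against a reference degrader and vehicle. The reference degrader set the 100% level and vehicle the 0% level. HEK293FT cells stably expressing a deoxycytidine kinase–IKZF1 fusion (300/well, 384-well) received 5 μM compound 2 h after seeding and, after overnight at 37 °C, 0.3 μM of a nucleoside suicide substrate plus medium for 4 days. Nuclei stained with Hoechst 33342 were then counted by whole-well imaging on day 5.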

Sequence of IKZF1 (dCK*-IKZF1 fusion in HEK293FT) (Q13422 whole entry, looked up, the tested form may be a part): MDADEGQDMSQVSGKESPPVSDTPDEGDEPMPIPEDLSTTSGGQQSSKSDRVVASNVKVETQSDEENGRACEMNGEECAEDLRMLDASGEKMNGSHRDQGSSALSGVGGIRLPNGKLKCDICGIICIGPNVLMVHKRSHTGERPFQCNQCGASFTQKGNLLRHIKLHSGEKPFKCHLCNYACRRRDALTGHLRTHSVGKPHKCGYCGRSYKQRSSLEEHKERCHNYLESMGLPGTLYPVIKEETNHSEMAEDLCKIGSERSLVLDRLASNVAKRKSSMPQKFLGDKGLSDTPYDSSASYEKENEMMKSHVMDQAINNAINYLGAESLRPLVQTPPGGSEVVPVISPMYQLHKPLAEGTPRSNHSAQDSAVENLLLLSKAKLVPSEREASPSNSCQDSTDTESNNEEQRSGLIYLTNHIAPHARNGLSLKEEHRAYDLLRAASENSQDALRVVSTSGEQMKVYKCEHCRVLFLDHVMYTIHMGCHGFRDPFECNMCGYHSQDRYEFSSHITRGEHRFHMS

Structure (SMILES) | inhibition of IKZF1 HTRF signal [1] | relative growth in counter assay (HEK293FT dCK*-only) | relative growth recovery (HEK293FT dCK*-IKZF1)
CC[C@@H](C(N)=O)N1CCCC1=O | 17.7% | 2.24% | 0.38%
O=C1/C(=C/c2ccccc2)C[C@@]2(O)C3Cc4ccc(O)c5c4[C@@]2(CCN3CC2CC2)[C@H]1O5 | 27.9% | -34.5% | -12.6%
CC[C@H]1C2CC3[C@@H]4N(C)c5ccccc5[C@]45C[C@@H](C2C5O)N3[C@@H]1O (stereo not given in full) | -0.05% | 5.04% | 1.42%
Oc1cc(Cl)ccc1Oc1ccc(Cl)cc1Cl | -23.1% | -4.14% | -0.94%
C[C@H]1O[C@@H](O[C@H]2[C@@H](O)C[C@H](O[C@H]3[C@@H](O)C[C@H](O[C@H]4CC[C@@]5(C)[C@H](CC[C@@H]6[C@@H]5C[C@@H](O)[C@]5(C)C(c7coc(O)c7)CC[C@]65O)C4)O[C@@H]3C)O[C@@H]2C)C[C@H](O)[C@@H]1O (stereo not given in full) [Digoxin] | 84.1% | -34.1% | -12.6%
COc1ccc(C[C@H]2NC[C@H](O)[C@H]2OC(C)=O)cc1 [anisomycin] | 63.3% | -34.7% | -12.5%
CCO[C@H]1O[C@@H]2O[C@@]3(C)CC[C@H]4[C@H](C)CC[C@@H]([C@H]1C)[C@@]24OO3 [Artemotil] | 21.4% | -27.3% | -5.64%
Fc1ccc(C(OCCN2CCN(CCCc3ccccc3)CC2)c2ccc(F)cc2)cc1 [vanoxerine] | -25.6% | -32.4% | -10.5%
O=C(CCCN1CCC(n2c(=O)[nH]c3ccccc32)CC1)c1ccc(F)cc1 [benperidol] | -18.1% | 4.87% | 1.78%
C=C(C)CN1CC[C@]23c4c5ccc(O)c4O[C@H]2c2[nH]c4ccccc4c2C[C@@]3(O)C1C5 | -30.3% | -7.54% | -3.3%

Source: the supplement of paper PMC12340641
